In the library only some 2.4% were active in any assay of this set; here they are far more common.
D2 ag-1 – D2 dopamine receptor (human) agonism. P14416. HEK293 T-REx D2 cells, calcium flux agonist mode. activation, % at 2 µM. hit rate 0.53% among 340,000. AID 485358;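 active = activation over 3 SD above normal in the single-dose calcium agonist read, cut at about 30% in these data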
Target sequence (P14416 whole entry, looked up): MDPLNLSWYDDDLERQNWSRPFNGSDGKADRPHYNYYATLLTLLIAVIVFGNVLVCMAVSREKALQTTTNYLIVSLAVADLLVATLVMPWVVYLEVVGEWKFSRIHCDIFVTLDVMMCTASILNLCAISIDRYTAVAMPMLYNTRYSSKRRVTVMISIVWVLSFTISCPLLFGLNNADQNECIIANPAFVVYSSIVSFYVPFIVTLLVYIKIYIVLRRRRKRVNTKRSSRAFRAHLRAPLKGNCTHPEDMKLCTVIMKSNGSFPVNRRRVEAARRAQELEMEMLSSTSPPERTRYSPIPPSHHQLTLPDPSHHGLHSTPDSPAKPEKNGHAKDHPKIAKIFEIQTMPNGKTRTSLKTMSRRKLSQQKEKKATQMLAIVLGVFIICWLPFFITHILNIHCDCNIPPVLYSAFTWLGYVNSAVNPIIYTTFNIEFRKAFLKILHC
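Tetracycline-induced HEK293 Trex cells with D2 receptor force-coupled to calcium signaling, plated overnight at 30 C and loaded with no-wash calcium dye. Calcium flux read kinetically for 180 s after compound addition; responses flag agonists.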
D2 antag – antagonists of human D2 dopamine receptor. inhibition, % at 10 µM. hit rate 2% among 340,000. HEK293 TREx D2 cells, calcium flux, dopamine EC80. P14416. AID 485344; in the data active = inhibition above about 30%; inactive = below that, where a call was filed
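HEK293 T-REx D2 cells, tet-induced, calcium dye no-wash. Cpd pintool add, 180 s kinetic, then EC80 DA, 180 s kinetic. Ca flux read.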
D2 PAM-1 – positive allosteric modulators of human D2 dopamine receptor; P14416; HEK293 T-REx D2, calcium flux, EC20 dopamine potentiation; potentiation, % at 10 µM; hit rate 0.34% among 340,000;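 active = potentiation over 3 SD above the plate norm, cut at about 30% in these data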
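Cells plated with tetracycline inducer and held overnight at 30 C; calcium dye loaded 30–90 min at room temperature; baseline taken, compound added and read 180 s; EC20 dopamine then added and read 180 s.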
D2 PAM-2 – human D2 receptor positive allosteric modulation; P14416; DiscoveRx D2 beta-arrestin cells, luminescence, 90 min; 100% = 57 uM dopamine signal; potentiation, % (test concentration not listed); hit rate 0.23% among 360,000; AID 624464; in the data active = potentiation above about 50%; inconclusive = mostly about 30% to 49%
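D2 cells co-treated with compound plus 50 nM dopamine (EC20) for 90 min at 37 deg C to detect potentiation. Beta-arrestin recruitment was read as enzyme-fragment luminescence after 1 h at ambient temperature. Full response was set by 57 uM dopamine.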
D2 ag-2 – activates the human D2 dopamine receptor | P14416 | hit rate 0.084% among 360,000 | DiscoveRx PathHunter D2 beta-arrestin, luminescence, 90 min; 100% = 57 uM dopamine signal | activation, % (concentration not given with the values); in the data active = activation above about 40%; inconclusive = between about 15% and that limit
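DiscoveRx PathHunter D2 beta-arrestin cells (2,100/well) attached overnight, then compound-stimulated 90 min at 37 C in HBSS/10 mM HEPES/0.1% Tween-20 buffer; beta-galactosidase complementation read by luminescence after 1 h at ambient temperature. Dopamine 57 uM final (EC100) as control.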
Of the large screens only hits and unclear results are named; the others gave an inactive call.

COc1ccc(NC2=Nc3ccccc3CC2)cc1	D2 antag 46
CCOc1cc(CNC(=O)c2ccc3nc(C(C)C)oc3c2)cc(OCC)c1OCC	none (no result: D2 antag, D2 PAM-2, D2 ag-2)
CN(CC(=O)NC(=O)NCc1ccccc1)CC(=O)Nc1ccc(Cl)c(C(F)(F)F)c1	D2 antag 35.2
CC(CNC(=O)c1ccc(Cn2c(=O)c3cccn3c3cccnc32)cc1)c1ccccc1 (centres undefined)	none (no result: D2 antag, D2 PAM-2, D2 ag-2)
COC(=O)c1c(NC(=O)CN2CCN(c3ccccc3OC)CC2)c2c(C)cccc2n1C	D2 ag-1 52 (no result: D2 PAM-2, D2 ag-2)
O=C(NCC(c1ccco1)N1CCCC1)c1cc2ccccc2s1 (centres undefined)	D2 antag 35
Brc1cccc(OCCN2CCOCC2)c1	none
O=C(OCCCOC(=O)c1ccc([N+](=O)[O-])o1)c1ccc([N+](=O)[O-])o1	D2 PAM-2 53
CCOC(=O)C1=C(CN(CC)Cc2ccccc2)NC(=O)NC1c1ccc(OC(C)C)cc1 (centres undefined)	none (no result: D2 antag, D2 PAM-2, D2 ag-2)
CCc1ccc2oc(C(=O)NCCc3ccc(OC)c(OC)c3)cc(=O)c2c1	none (no result: D2 antag, D2 PAM-2, D2 ag-2)
CCOc1ccc(NC(=O)CSc2nnc(-c3ccncc3)n2-c2ccccc2)cc1	none (no result: D2 antag, D2 PAM-2, D2 ag-2)
Nc1nc(-c2ccccc2)c(-c2ccccc2)n1N	none
Cc1ccc(CN2C(=O)C(=O)c3cc(Br)cc(C)c32)cc1	none (no result: D2 antag, D2 PAM-2, D2 ag-2)
CC(C)OC(=O)c1cc2c(ccn2C)n1CC(=O)N1CCC(Cc2ccccc2)CC1	D2 PAM-1 105
CCCCOC(=O)c1ccc(NC(=O)Cc2coc3c(C)c(C)ccc23)cc1	none (no result: D2 antag, D2 PAM-2, D2 ag-2)
O=C(c1cc(F)ccc1F)C1CCCN(C(=O)CCN2CCCCO2)C1 (centres undefined)	D2 antag 32
COc1ccc(NC(=S)N2CCC(N(C)CC3CCCO3)CC2)cc1 (centres undefined)	D2 antag 30
COc1cc(CC(=O)OCC(=O)NC(C)c2ccccc2)cc(OC)c1OC (centres undefined)	none (no result: D2 ag-1, D2 antag, D2 PAM-1)
COc1ccc(S(=O)(=O)N(CC(=O)NCc2ccncc2)c2ccc(C)cc2)cc1Br	D2 antag 33
COc1cccc(CN2C(=O)C(C)N(C(=O)c3ccccc3)c3ccccc32)c1 (centres undefined)	D2 PAM-1 31.1
O=[N+]([O-])c1ccccc1/C=C/CN1CCN(Cc2ccc3c(c2)OCO3)CC1	D2 antag 31
CC(C)(C)CN1CCC(Oc2cccc(C(=O)N3CCNC(=O)C3(C)C)c2)CC1	D2 antag 32
Cn1c(-c2ccc(CN3CCCCC3)o2)nc2ccccc21	D2 antag 34
Cc1ccc(NC(=S)Nc2ccc3[nH]c(=O)[nH]c3c2)cc1	none
COc1ccc(C(=O)NNC2=Nc3cccc4cccc2c34)cc1	D2 antag 63
CC1CCN(CCCNC(=O)COc2cc(=O)n(C)c3ccccc23)CC1	D2 antag 34
COc1cccc(CNCCSc2nnnn2-c2ccccc2)c1OC	none (no result: D2 antag, D2 PAM-2, D2 ag-2)
Cc1cc(C)c(C#N)c(N2CCN(Cc3ccccc3)CC2)n1	D2 antag 74
Cc1ccc(NC(=O)CNCc2cccs2)c(Br)c1	D2 antag 31.6
Cn1c(=O)oc2cc(S(=O)(=O)NCCC(=O)NCCc3ccc(Cl)cc3)ccc21	D2 antag 59
Cc1ccc(NC(=O)Cn2c(=O)n(CCC(=O)N3CCc4ccccc4C3)c(=O)c3ccccc32)c(C)c1	none (no result: D2 antag, D2 PAM-1, D2 PAM-2, D2 ag-2)
Cc1cccc(OCc2ccc(-c3nc(C#N)c(NCCN(C)C)o3)o2)c1	none (no result: D2 antag, D2 PAM-2, D2 ag-2)
CCN(CCNC(=O)c1ccc(CSc2nc3ccncc3[nH]2)cc1)c1ccccc1	none (no result: D2 ag-1, D2 antag, D2 PAM-1)
CCc1ccc(C(=O)c2cn(CC(=O)Nc3cc(F)ccc3F)c3nc(C)ccc3c2=O)cc1	none (no result: D2 antag, D2 PAM-2, D2 ag-2)
Cc1cc(=O)oc2c3c(cc(OCC(=O)N[C@@H](Cc4ccccc4)C(=O)O)c12)OC(C)(C)CC3	none
Cc1nc(-c2cccc(S(=O)(=O)N3CCOCC3)c2)cs1	D2 antag 35
CN(CCNC(=O)CCCOc1cc(=O)n(C)c2ccccc12)Cc1ccccc1	D2 antag 47 (no result: D2 PAM-1)
COC(=O)c1ccc(C2C=C(c3ccc(Cl)cc3)Nc3nc4ccccc4n32)cc1 (centres undefined)	none (no result: D2 antag, D2 PAM-2, D2 ag-2)
C=CCn1c(SCC(=O)Nc2ccc(C(=O)OCC)cc2)nnc1-c1sc(N)nc1C	D2 antag 31.4
c1csc(CNc2ncnc3sccc23)c1	none (no result: D2 ag-1, D2 antag, D2 PAM-1)
CCCc1cc(=O)[nH]c(SCC(=O)N2CCOCC2)n1	none
COc1ccc(-c2cc(C(=O)Nc3cccnc3Cl)no2)cc1	none
CCC(C)NS(=O)(=O)c1ccc(NC(=O)c2ccc([N+](=O)[O-])cc2Cl)cc1 (centres undefined)	D2 antag 37.3
COc1ccc(C)cc1NC(=S)NC(C)c1ccc(OC)c(OC)c1 (centres undefined)	D2 PAM-2 53.1
CC1CN(C(=O)CCC(=O)N2CCN(c3cccc(C(F)(F)F)c3)CC2)c2ccccc2O1 (centres undefined)	D2 antag 41, D2 PAM-1 30
COc1ccc(CNC(=O)CSCc2ccc(C)cc2)c(OC)c1	none (no result: D2 antag, D2 PAM-2, D2 ag-2)
CC(C)COP(=O)(OCC(C)C)C(O)c1ccccc1F (centres undefined)	D2 antag 52.4
Cc1cccc(N2CCN(C(=O)CCS(=O)(=O)c3ccc4c(c3)oc(=O)n4C)CC2)c1C	none
Brc1cccc(OCCN2CCCCC2)c1	D2 antag 47.5
CC1(C)Cc2cccc(OCC(O)CNCc3ccccn3)c2O1 (centres undefined)	none
O=C(c1ccc(N2CCOCC2)c([N+](=O)[O-])c1)N1CCN(c2ccccc2)CC1	none (no result: D2 ag-1, D2 antag, D2 PAM-1)
COc1ccc(-n2c(CCC(=O)O)ccc2-c2ccc(F)cc2)c(OC)c1	D2 PAM-1 32
COc1ccc(N2CCN(S(=O)(=O)c3ccc4oc(=O)c5ncn(C)c5c4c3)CC2)cc1	none (no result: D2 antag, D2 PAM-2, D2 ag-2)
CCN1C(=O)OC2(CCCCC2)C1(C)O (centres undefined)	D2 PAM-1 41 (no result: D2 PAM-2, D2 ag-2)
Cn1ccc2cc(S(=O)(=O)N3CCC(C(=O)NCCc4ccccc4)CC3)ccc21	none (no result: D2 antag, D2 PAM-2, D2 ag-2)
C=CCN=C1S/C(=C\c2ccc(Cl)cc2)C(=O)N1CC=C	D2 antag 80
CCc1ccc(OCC(=O)NNC(=O)c2ccc(NC(=O)C3CC3)cc2)cc1	D2 antag 31
O=C(O)C1CCCCC1C(=O)Nc1ccc(S(=O)(=O)N2CCCCCC2)cc1 (centres undefined)	none
CC(C)C(NS(=O)(=O)c1ccc2c(c1)oc(=O)n2C)C(=O)N1CCN(c2cccc(Cl)c2)CC1 (centres undefined)	none (no result: D2 antag, D2 PAM-2, D2 ag-2)
CCOC(=O)C1CCCN(C(=O)c2ccccc2SCCOC)C1 (centres undefined)	D2 antag 30
CN1CCN(c2oc(-c3ccccc3)nc2S(=O)(=O)c2ccc(Br)cc2)CC1	D2 antag 31
CCCCCn1c(NCc2ccco2)nc2ccccc21	D2 antag 34
O=c1c(-c2cc(-c3ccc(F)cc3)nc3c2COc2ccc(Cl)cc2-3)coc2ccc(F)cc12	none (no result: D2 antag, D2 PAM-2, D2 ag-2)
CCOc1ccccc1NC(c1nnc(-c2ccccc2)o1)c1ccc(F)cc1Cl (centres undefined)	none (no result: D2 ag-1, D2 antag, D2 PAM-2, D2 ag-2)
